The nature of this experiment: NCI Yeast Anticancer Drug Screen. Data for the sgs1 strain (AID 173).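 Also: 0% = growth of vehicle-only control cultures.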 The conditions noted are these: S. cerevisiae sgs1 mutant, stronger effect = higher value. On the procedure: Growth inhibition of yeast strains with defined genetic alterations is measured as a screen for potential anti-cancer activity. Selected strains with alterations in DNA damage repair or cell cycle control were exposed to compounds and growth inhibition was measured relative to vehicle treated controls. The strain used in this assay is sgs1

The panel holds about 79,000 compounds, 15% with a hit somewhere; the sample as a whole holds those more often. Values without a mark were called inactive. Calls of active or inactive are those of the source. Rule as the data show it: active = growth inhibition above about 70%; inactive = the rest.

For the molecule `S=C(N/N=C(/c1ccccc1)c1ccccn1)N1CCCCCC1`, the growth inhibition by setting is: (at 1.2 µM) 4%; (at 3.7 µM) 10%; (at 11.0 µM) 11%; (at 33.0 µM) 10%; (at 100.0 µM) 7%.
Take `CCCCCCCCCCC1CCC(=O)O1` (stereo not given): the growth inhibition by setting is: (at 1.2 µM) -1%; (at 3.7 µM) 1%; (at 11.0 µM) 3%; (at 33.0 µM) 20%; (at 100.0 µM) 99% (active).
Regarding `CSC1=NNC(SC)=NN1`, the growth inhibition is -5% (at 1.2 µM); -11% (at 3.7 µM); 8% (at 11.0 µM); 75% (active) (at 33.0 µM); 98% (active) (at 100.0 µM).
Turning to `CCC(C)COC(=O)c1ccc(N=Cc2ccc(C=Nc3ccc(C(=O)OCC(C)CC)cc3)cc2)cc1` (stereo not given), the growth inhibition was -2% (at 1.2 µM); -2% (at 3.7 µM); 2% (at 11.0 µM); 7% (at 33.0 µM); 11% (at 100.0 µM).
As for `CN(C)CCn1c2c3ccccc3ccc2c2oc(=O)c3ccccc3c21`, the growth inhibition runs as follows: (at 1.2 µM) 12%; (at 3.7 µM) 16%; (at 11.0 µM) 50%; (at 33.0 µM) 93% (active); (at 100.0 µM) 92% (active).
As for `CNC1C(OC2C(OC3C(O)C(O)C(N=C(N)N)C(O)C3N=C(N)N)OC(C)C2(O)CO)OC(CO)C(O)C1O` (stereo not given), the growth inhibition is, setting by setting: (at 1.2 µM) -1%; (at 3.7 µM) 1%; (at 11.0 µM) 2%; (at 33.0 µM) 35%; (at 100.0 µM) 46%.
For the molecule `COC(=O)C1=C(C)NC(C)=C(C(=O)OC)C1c1cccc(/[N+]([O-])=C/c2ccccc2)c1`, the growth inhibition (at 1.2 µM) is 1%; the growth inhibition (at 3.7 µM) is 5%; the growth inhibition (at 11.0 µM) was 12%; the growth inhibition (at 33.0 µM) was 71% (active); the growth inhibition (at 100.0 µM) was 96% (active).
As for `CC(=O)Cc1ccc[cH-]1.[Fe+2].c1cc[cH-]c1`, the growth inhibition is 0% (at 1.2 µM); 0% (at 3.7 µM); 9% (at 11.0 µM); 23% (at 33.0 µM); 46% (at 100.0 µM).

These data come from PubChem BioAssay (NCI).
